Source: PubChem BioAssay (NCATS)
A number with no mark means an inactive call. Records with an inconclusive call do not appear. Entries that show only a call come without a potency. Active and inactive are the calls of the source. Calls come from the whole dose curve; as a rule, active = well fitted curve in the direction sought with a large enough effect; inconclusive = small, poorly fitted or top-dose-only effect, or another doubt; inactive = no such curve, though single readings can be large; an effect the other way counts as inactive or inconclusive.

Experiments:
[1] = molecular target: Cytochrome P450 2D6 (Homo sapiens) (UniProt P10635); assay: qHTS Assay for Inhibitors and Substrates of Cytochrome P450 2D6 (AID 891); note: nearly all actives have a fitted effect of over 60% in size; note: potency is the fitted concentration of half-maximal effect;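 for activity change, negative = inhibition: luciferin methyl ether substrate demethylated by CYP2D6 with NADPH regeneration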
Sequence of Cytochrome P450 2D6 (Homo sapiens) (P10635 whole entry, looked up): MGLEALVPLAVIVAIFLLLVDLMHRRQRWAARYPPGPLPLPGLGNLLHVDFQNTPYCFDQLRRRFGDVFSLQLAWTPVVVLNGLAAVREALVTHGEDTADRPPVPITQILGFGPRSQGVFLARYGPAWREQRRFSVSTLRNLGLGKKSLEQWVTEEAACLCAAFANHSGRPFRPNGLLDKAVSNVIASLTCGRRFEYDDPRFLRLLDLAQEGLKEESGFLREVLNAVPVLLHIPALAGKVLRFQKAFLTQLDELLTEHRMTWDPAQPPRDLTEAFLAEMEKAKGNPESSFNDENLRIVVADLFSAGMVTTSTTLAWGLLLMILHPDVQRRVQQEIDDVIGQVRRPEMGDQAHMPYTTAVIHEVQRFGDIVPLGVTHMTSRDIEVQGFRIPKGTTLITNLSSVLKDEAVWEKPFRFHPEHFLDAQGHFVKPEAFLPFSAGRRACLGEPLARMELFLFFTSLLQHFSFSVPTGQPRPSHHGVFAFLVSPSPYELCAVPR
Summary of the method: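 Human CYP2D6 (5 nM) with 30 uM Luciferin-ME EGE (at Km) in 100 mM KPO4, compound preincubated 10 min, then NADPH regeneration system for 60 min at room temperature. Luciferin read by luminescence; normalized to 1.43 uM quinidine.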

[2] = molecular target: Alpha-galactosidase (Coffea arabica) (UniProt Q42656); assay: Counterscreen for Glucocerebrosidase Inhibitors: qHTS Assay for Coffee Bean alpha-Galactosidase at pH 4.5 (AID 957); note: series mostly up to about 77 µM
Sequence of Alpha-galactosidase (Coffea arabica) (Q42656 whole entry, looked up): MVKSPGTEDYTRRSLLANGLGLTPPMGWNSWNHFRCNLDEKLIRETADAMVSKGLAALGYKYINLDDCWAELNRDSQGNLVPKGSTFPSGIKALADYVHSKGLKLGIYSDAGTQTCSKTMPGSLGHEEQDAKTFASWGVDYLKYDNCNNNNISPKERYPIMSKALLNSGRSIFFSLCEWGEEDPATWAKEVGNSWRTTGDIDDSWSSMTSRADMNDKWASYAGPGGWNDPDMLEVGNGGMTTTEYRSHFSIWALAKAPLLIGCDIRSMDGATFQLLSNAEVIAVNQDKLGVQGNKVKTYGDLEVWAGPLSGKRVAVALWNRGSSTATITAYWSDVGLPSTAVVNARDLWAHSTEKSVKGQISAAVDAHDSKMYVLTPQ
Summary of the method: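 AC50 values derive from Hill-equation modeling of concentration-response data, normalized to no-enzyme and full-activity controls. The pH 4.5 citrate assay used 2 nM coffee bean enzyme and 80 uM fluorogenic substrate for 20 min.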

[3] = molecular target: Alpha-galactosidase (Coffea arabica) (UniProt Q42656); assay: Counterscreen for Glucocerebrosidase Inhibitors: qHTS Assay for Coffee Bean alpha-Galactosidase at pH 5.9 (AID 998)
Summary of the method: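 Compounds were titrated from 0.7 nM to 77 uM against green coffee bean alpha-galactosidase (2 nM) using 80 uM fluorogenic 4-methylumbelliferyl substrate. After 20 min at room temperature, reactions were stopped at pH 10 and read by fluorescence.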

[4] = molecular target: Cytochrome P450 3A4 (Homo sapiens) (UniProt P08684); assay: qHTS Assay for Activators of Cytochrome P450 3A4 (AID 885); note: nearly all actives have a fitted effect of over 65% in size
Sequence of Cytochrome P450 3A4 (Homo sapiens) (P08684 whole entry, looked up): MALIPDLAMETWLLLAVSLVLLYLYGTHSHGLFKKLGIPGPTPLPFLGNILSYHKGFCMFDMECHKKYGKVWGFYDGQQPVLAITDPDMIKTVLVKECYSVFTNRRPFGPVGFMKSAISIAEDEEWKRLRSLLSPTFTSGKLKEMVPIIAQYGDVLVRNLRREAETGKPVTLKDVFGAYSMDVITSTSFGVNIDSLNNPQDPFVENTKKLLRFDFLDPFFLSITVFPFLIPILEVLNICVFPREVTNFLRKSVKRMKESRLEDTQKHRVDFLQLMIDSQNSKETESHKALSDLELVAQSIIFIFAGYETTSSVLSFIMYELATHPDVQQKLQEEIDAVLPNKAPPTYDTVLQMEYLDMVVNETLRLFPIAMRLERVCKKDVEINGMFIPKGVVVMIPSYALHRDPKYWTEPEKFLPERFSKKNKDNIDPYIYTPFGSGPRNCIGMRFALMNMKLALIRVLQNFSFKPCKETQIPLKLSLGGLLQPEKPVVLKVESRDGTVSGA
Summary of the method: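 Signal was normalized against complete inhibition by 57 uM ketoconazole. The reaction used 20nM CYP3A4 with 25uM Luciferin-PPXE, 10-min compound preincubation and a 60-min NADPH-supported step at RT.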

[5] = molecular target: Cytochrome P450 2C19 (Homo sapiens) (UniProt P33261); assay: qHTS Assay for Inhibitors and Substrates of Cytochrome P450 2C19 (AID 899); note: potency is the fitted concentration of half-maximal effect; nearly all actives have a fitted effect of over 60% in size
Sequence of Cytochrome P450 2C19 (Homo sapiens) (P33261 whole entry, looked up): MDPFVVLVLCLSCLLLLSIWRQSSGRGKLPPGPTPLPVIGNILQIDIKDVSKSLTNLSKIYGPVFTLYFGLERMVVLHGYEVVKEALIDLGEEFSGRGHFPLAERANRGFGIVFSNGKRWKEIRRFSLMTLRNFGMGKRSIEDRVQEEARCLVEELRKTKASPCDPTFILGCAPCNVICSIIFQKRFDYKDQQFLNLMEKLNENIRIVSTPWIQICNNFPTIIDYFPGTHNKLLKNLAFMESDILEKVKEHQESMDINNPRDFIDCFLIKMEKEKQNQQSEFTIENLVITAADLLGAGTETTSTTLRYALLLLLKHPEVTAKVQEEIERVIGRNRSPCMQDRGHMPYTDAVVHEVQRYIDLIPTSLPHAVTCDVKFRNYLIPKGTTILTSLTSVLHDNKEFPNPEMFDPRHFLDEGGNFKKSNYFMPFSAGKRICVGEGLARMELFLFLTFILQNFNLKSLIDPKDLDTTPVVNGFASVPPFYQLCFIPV
Summary of the method: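 Luminescence readout of luciferin formed from 10uM Luciferin-H EGE (KM level) by 5 nM CYP2C19 in 50mM KPO4. 60 min NADPH-driven reaction at 37C after 10 min compound preincubation; data scaled to 57uM ketoconazole inhibition.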

[6] = molecular target: Muscarinic acetylcholine receptor M1 (Rattus norvegicus) (UniProt P08482); assay: qHTS Assay for Antagonists of Acetylcholine Muscarinic M1 Receptor: Measurement of IP-One Response (AID 944); note: potency is the fitted concentration of half-maximal effect; nearly all actives have a fitted effect of over 75% in size
Sequence of Muscarinic acetylcholine receptor M1 (Rattus norvegicus) (P08482 whole entry, looked up): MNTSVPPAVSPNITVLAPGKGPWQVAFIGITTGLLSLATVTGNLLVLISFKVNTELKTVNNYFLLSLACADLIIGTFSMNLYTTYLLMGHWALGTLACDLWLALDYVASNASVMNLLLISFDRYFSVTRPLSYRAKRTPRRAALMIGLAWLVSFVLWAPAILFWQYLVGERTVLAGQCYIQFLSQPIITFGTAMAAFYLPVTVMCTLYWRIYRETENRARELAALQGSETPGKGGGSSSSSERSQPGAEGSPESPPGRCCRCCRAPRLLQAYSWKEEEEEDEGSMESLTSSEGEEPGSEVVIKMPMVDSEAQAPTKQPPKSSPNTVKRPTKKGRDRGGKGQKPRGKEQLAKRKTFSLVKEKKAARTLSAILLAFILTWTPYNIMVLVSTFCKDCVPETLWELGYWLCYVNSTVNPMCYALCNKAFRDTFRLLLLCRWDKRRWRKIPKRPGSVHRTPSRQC
Summary of the method: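 Steps: plate transfected CHO-M1 cells overnight; add test compound, 10 min; add carbachol (200 nM, EC80) in stimulation buffer with LiCl; incubate 30 min; add labelled IP1 tracer and anti-IP1 antibody in lysis buffer; read HTRF after 10 min.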

[7] = Confirmation and Secondary Assay for Modulators of Hemoglobin Beta Chain Splicing at IVS2 654 locus (AID 910);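 note: HeLa cells stably carrying EGFP split by mutant beta-globin IVS2-654 intron; per-well total GFP intensity by laser scanning cytometry after 2-day treatment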
Summary of the method: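 Readout: per-well total peak green fluorescence (488 nm ex, 500–520 nm em) from objects 5–250 µm, reflecting correct splicing of an EGFP-654 reporter. Compounds were applied for 2 days at 37 °C to overnight-plated HeLa EGFP-654 cells; controls were DMSO and 500 nM IVS2-654 PNA.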

[8] = Confirmation and Secondary Assay for Modulators of Hemoglobin Beta Chain Splicing at IVS2 705 locus (AID 930);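 note: HeLa cells stably expressing the EGFP-705 splicing reporter; GFP fluorescence per well restored by corrected splicing of the IVS2-705 intron in EGFP; series mostly up to about 46 µM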
Summary of the method: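 HeLa EGFP-705 reporter; 500 cells/well, o/n 37C 5% CO2; cpd 2 d; 488 ex/500-520 em laser scan; total peak GFP intensity/well. Ref: 500 nM […] antisense PNA.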

[9] = qHTS Assay for Identification of Small Molecule Antagonists for Thrombopoietin (TPO) Signaling Pathway (AID 918); conditions: TPO-dependent cell signaling reporter, antagonist mode; note: potency is the fitted concentration of half-maximal effect; nearly all actives have a fitted effect of over 60% in size
Summary of the method: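 First, Ba/F3 reporter cells expressing human TPO receptor were held overnight without IL-3. Next, compound and 26 pM TPO were added. After 24 hrs incubation at 37 C, luciferase luminescence under the Glycoprotein IIb promoter was recorded.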

[10] = molecular target: Muscarinic acetylcholine receptor M1 (Rattus norvegicus) (UniProt P08482); assay: qHTS Assay for Antagonists of Acetylcholine Muscarinic M1 Receptor: Kinetic Measurement of Intracellular Calcium Response (AID 943); note: potency is the fitted concentration of half-maximal effect; nearly all actives have a fitted effect of over 75% in size
Summary of the method: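 Intracellular calcium flux, recorded with Fluo-4 in a kinetic plate reader, served as signal; the response to carbachol at EC80 (100 nM final) was taken as maximal over minimal fluorescence after a 10 min compound pre-incubation in rat M1-CHO cells.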

[11] = molecular target: Pyruvate kinase (Leishmania mexicana) (UniProt Q27686); assay: qHTS Validation Assay for Inhibitors of Leishmania Mexicana Pyruvate Kinase (AID 945)
Sequence of Pyruvate kinase (Leishmania mexicana) (Q27686 2-499 E452W): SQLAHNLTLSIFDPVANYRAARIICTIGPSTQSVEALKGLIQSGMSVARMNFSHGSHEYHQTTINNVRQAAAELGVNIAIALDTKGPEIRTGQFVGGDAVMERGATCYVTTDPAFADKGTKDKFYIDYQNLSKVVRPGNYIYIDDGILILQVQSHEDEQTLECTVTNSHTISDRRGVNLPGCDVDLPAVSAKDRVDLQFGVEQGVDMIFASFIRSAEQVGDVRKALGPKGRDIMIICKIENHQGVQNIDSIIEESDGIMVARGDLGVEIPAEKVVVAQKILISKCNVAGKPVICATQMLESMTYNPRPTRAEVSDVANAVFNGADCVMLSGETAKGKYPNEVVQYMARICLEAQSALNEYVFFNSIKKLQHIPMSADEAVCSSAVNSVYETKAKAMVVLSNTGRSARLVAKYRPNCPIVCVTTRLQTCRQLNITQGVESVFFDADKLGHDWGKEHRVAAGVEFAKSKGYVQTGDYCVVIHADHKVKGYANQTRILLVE
Summary of the method: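 Substrate mix (0.5 mM PEP, 0.1 mM ADP, 7 mM MgCl2, 50 mM KCl, pH 7.2 imidazole) received compound by pin tool, then 0.2 nM LmPYK E451W. After 1 h at room temperature, PKLight was added and luminescence measured.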

## C[C@@H](COc1ccccc1)N(CCCl)Cc1ccccc1
[1]
  Potency: 1580 nM (active)
[2]
  outcome: inactive
[3]
  outcome: inactive

## [O-]/[N+](=N\O)c1ccccc1
[4]
  Potency: inactive

## O=c1[nH]c(=O)n([C@H]2C[C@H](O)[C@H](CO)O2)cc1/C=C\Br
[4]
  Potency: inactive
[3]
  outcome: inactive

## COC(=O)[C@H]1[C@@H](c2ccccc2)[C@@]2(c3ccccc3)Oc3ccccc3[C@@]1(O)[C@@H]2O
[4]
  activity change, positive = activation: -40.9% [at 11.4 µM]
[1]
  activity change, negative = inhibition: 40.2% [at 11.4 µM]

## Cc1ncc(CN2CC=C(c3ccccc3)CC2)c(N)n1
[4]
  Potency: inactive

## N#CC(=C(/N)Sc1ccccc1N)/C(C#N)=C(/N)Sc1ccccc1N
[1]
  Potency: 20 nM (active)
[3]
  outcome: inactive

## O=C1C=CC(=O)c2c1ccc1c2ccc2ccccc21
[5]
  Potency: 1580 nM (active)

## Clc1ccc(C(c2ccc(Cl)cc2)n2cc[n+](C[C@@H](OCc3ccc(Cl)cc3Cl)c3ccc(Cl)cc3Cl)c2)cc1
[4]
  Potency: inactive
[1]
  Potency: 39.8 nM (active)
[6]
  Potency: 14100 nM (active)
[2]
  outcome: inactive
[3]
  outcome: inactive

## CC(=O)[C@@H]1CC[C@@H]2[C@@H]3CC=C4C[C@H](OS(=O)(=O)O)CC[C@@]4(C)[C@H]3CC[C@]21C
[4]
  Potency: inactive
[3]
  outcome: inactive

## COC(=O)[C@]1(C)CC[C@@]2(C)CC[C@@]3(C)C4=CCc5c(cc(O)c(O)c5C)[C@]4(C)CC[C@@]3(C)C2C1 (some centres not stated)
[4]
  Potency: inactive
[7]
  Potency: inactive
[8]
  outcome: inactive

## CN1[C@H](CC(=O)c2ccccc2)CCC[C@H]1C[C@@H](O)c1ccccc1
[1]
  Potency: 10 nM (active)

## C[C@]12CC[C@@H]3C(=CCc4cc(O)ccc43)[C@@H]1CCC2=O
[4]
  Potency: inactive

## COC(=O)[C@H]1[C@H](c2ccccc2)C(=O)[C@@]2(O)c3ccccc3O[C@@]12c1ccccc1
[4]
  activity change, positive = activation: -48.2% [at 11.4 µM]

## c1ccc2c(c1)-c1ccccc1C2N1CC2CCC(CC2)C1
[1]
  Potency: 3980 nM (active)

## CCN1CCC[C@@H](OC(=O)C(c2ccccc2)c2ccccc2)C1
[1]
  Potency: 1580 nM (active)

## CC(=O)Oc1ccc2c(c1)CCC1C2CC[C@]2(C)C(OC(C)=O)CCC12 (some centres not stated)
[4]
  Potency: inactive

## O=C(OCC1CO1)C1CCCCC1C(=O)OCC1CO1 (configuration not stated)
[4]
  Potency: inactive

## O=C(C[n+]1ccc2ccccc2c1)c1ccc2ccc3ccccc3c2c1
[1]
  Potency: 794 nM (active)

## O[C@@H](c1cc(-c2ccccc2)nc2c1ccc1ccccc12)[C@@H]1CCCCN1
[1]
  Potency: 3160 nM (active)

## C=C(C)C1Cc2c(ccc3c2OC2COc4cc(OC)c(OC)cc4C2C3=O)O1 (configuration not stated)
[7]
  Potency: inactive
[8]
  outcome: inactive

## CC1=C(O)C(=O)C=C2C1=CC=C1[C@]2(C)CC[C@@]2(C)C3C[C@](C)(C(=O)O)CC[C@@]3(C)CC[C@@]12C (some centres not stated)
[7]
  Potency: inactive
[8]
  outcome: inactive

## CC[C@@H]1CN2CCc3cc(OC)c(OC)cc3[C@H]2C[C@@H]1C[C@@H]1NCCc2cc(OC)c(OC)cc21
[9]
  Potency: 63.1 nM (active)

## COc1ccc2c(c1)CCC1C2CC[C@]2(C)[C@H](NCCCCCCN3C(=O)C=CC3=O)CC[C@@H]12 (some centres not stated)
[9]
  Potency: 2000 nM (active)

## CC(=O)O[C@@H]1[C@H]([N+]2(C)CCCCC2)C[C@@H]2[C@@H]3CC[C@@H]4C[C@@H](OC(C)=O)[C@H]([N+]5(C)CCCCC5)C[C@@]4(C)[C@H]3CC[C@]21C
[10]
  Potency: 8910 nM (active)
[6]
  Potency: 14100 nM (active)

## CC(C)[C@@H]1NC(=O)[C@H](CCCCN)NC(=O)[C@H](Cc2c[nH]c3ccccc23)NC(=O)[C@H](Cc2ccc(O)cc2)NC(=O)[C@H](C)N(C)C(=O)[C@H](Cc2ccccc2)NC1=O
[11]
  Potency: inactive

## CN1CCc2cc(O)c(O)cc2[C@H](c2ccccc2)C1
[2]
  outcome: inactive
[3]
  outcome: inactive

## COc1cc2nc(N3CCN(C(=O)OCc4ccccc4)[C@H](C(=O)NC(C)(C)C)C3)nc(N)c2cc1OC
[2]
  outcome: inactive
[3]
  outcome: inactive

## CN(C)CCO[C@](C)(c1ccccc1)c1ccccn1
[2]
  outcome: inactive
[3]
  outcome: inactive

## C[C@@H]([C@H](O)c1ccc(O)cc1)N1CCC(Cc2ccccc2)CC1
[2]
  outcome: inactive
[3]
  outcome: inactive

## C[C@H](N=C(NC#N)Nc1ccncc1)C(C)(C)C
[2]
  outcome: inactive
[3]
  outcome: inactive

## C=CCc1ccccc1OC[C@H](O)CNC(C)C
[2]
  outcome: inactive
[3]
  outcome: inactive

## CNCC[C@H](Oc1ccccc1OC)c1ccccc1
[2]
  outcome: inactive
[3]
  outcome: inactive

## N=C1Sc2ccccc2C2=NCCCN12
[2]
  outcome: inactive

## C#CCN1C(C)=C(C(=O)OC)[C@@H](c2cccc([N+](=O)[O-])c2)C(C(=O)OCC)=C1C
[2]
  outcome: inactive
[3]
  outcome: inactive
